Key:
Experiment in all cases: log2 ratio of Biotin-Ahx-Ub-VS probe labelling (fragment/DMSO); higher = less target engagement (more negative = stronger competition), active = hit call of the paper (q ≤ 0.05, log2 ratio ≤ -1)
Conditions in all cases: compound concentration: 200 uM; treatment time: 3 h
USP42 = biological target: T1, USP42 (UniProt Q9H9J4)
T1 sequence (whole entry): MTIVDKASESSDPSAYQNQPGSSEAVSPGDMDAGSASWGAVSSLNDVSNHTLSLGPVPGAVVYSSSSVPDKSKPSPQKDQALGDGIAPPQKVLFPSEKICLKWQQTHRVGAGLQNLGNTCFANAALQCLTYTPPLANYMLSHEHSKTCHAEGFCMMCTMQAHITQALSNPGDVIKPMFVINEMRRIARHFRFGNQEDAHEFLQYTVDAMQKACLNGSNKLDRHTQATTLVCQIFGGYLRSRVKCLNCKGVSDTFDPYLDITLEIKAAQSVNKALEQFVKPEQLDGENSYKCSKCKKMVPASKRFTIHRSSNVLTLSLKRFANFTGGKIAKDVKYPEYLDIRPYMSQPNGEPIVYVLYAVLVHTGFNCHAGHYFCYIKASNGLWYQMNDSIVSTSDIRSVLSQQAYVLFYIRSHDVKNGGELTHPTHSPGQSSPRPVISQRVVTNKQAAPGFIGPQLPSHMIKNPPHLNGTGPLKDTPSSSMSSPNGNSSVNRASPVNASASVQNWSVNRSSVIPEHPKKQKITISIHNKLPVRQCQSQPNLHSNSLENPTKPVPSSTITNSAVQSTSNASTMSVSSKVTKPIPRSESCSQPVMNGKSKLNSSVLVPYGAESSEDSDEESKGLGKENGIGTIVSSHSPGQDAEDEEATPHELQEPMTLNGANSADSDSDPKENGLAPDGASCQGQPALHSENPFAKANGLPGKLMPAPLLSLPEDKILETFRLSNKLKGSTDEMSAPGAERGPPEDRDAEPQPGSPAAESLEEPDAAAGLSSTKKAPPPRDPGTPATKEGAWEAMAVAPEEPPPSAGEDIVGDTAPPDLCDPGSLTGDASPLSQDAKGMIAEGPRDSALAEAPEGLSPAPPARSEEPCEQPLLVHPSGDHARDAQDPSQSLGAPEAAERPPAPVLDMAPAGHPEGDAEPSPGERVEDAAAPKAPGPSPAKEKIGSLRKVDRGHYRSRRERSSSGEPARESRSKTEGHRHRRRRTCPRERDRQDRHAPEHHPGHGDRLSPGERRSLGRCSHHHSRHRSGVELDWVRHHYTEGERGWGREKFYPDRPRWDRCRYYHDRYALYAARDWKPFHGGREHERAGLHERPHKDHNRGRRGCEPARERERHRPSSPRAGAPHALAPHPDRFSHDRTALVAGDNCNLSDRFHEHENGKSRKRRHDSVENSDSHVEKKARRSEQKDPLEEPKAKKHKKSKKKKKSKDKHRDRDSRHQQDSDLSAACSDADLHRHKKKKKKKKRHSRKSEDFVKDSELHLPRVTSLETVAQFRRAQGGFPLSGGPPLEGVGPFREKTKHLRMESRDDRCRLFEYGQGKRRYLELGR
Procedure, shortened: (§1)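 Labelled DUBs from HEK293T lysate were NeutrAvidin-enriched, digested with LysC and trypsin, and run by diaPASEF LC-MS/MS. Before that, each 495 µg sample in Tris/CHAPS/IGEPAL buffer with protease inhibitors was treated in triplicate with fragment at 200 µM or vehicle for 3 h, then with Biotin-Ahx-Ub-VS at 0.5 µM final for 1 h. Values are average log2 ratios of fragment over vehicle by unpaired t-test, based on global-median-normalised Spectronaut label-free quantities from proteins with ≥2 unique peptides.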

USP46 = USP46 (UniProt P62068)
Sequence of USP46 (P62068 whole entry): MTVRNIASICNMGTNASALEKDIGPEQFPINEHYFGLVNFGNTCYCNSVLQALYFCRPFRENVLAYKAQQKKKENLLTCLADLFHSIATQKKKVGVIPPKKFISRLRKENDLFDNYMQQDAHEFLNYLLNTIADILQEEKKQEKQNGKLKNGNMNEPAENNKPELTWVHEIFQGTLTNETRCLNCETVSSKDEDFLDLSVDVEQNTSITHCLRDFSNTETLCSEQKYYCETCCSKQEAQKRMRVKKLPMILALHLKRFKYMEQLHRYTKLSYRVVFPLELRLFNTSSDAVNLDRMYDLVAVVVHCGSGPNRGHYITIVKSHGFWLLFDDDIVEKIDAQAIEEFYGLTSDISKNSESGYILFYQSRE
Procedure, shortened: as §1

USP47 = biological target: T2, USP47 (UniProt Q96K76)
T2 sequence (whole entry): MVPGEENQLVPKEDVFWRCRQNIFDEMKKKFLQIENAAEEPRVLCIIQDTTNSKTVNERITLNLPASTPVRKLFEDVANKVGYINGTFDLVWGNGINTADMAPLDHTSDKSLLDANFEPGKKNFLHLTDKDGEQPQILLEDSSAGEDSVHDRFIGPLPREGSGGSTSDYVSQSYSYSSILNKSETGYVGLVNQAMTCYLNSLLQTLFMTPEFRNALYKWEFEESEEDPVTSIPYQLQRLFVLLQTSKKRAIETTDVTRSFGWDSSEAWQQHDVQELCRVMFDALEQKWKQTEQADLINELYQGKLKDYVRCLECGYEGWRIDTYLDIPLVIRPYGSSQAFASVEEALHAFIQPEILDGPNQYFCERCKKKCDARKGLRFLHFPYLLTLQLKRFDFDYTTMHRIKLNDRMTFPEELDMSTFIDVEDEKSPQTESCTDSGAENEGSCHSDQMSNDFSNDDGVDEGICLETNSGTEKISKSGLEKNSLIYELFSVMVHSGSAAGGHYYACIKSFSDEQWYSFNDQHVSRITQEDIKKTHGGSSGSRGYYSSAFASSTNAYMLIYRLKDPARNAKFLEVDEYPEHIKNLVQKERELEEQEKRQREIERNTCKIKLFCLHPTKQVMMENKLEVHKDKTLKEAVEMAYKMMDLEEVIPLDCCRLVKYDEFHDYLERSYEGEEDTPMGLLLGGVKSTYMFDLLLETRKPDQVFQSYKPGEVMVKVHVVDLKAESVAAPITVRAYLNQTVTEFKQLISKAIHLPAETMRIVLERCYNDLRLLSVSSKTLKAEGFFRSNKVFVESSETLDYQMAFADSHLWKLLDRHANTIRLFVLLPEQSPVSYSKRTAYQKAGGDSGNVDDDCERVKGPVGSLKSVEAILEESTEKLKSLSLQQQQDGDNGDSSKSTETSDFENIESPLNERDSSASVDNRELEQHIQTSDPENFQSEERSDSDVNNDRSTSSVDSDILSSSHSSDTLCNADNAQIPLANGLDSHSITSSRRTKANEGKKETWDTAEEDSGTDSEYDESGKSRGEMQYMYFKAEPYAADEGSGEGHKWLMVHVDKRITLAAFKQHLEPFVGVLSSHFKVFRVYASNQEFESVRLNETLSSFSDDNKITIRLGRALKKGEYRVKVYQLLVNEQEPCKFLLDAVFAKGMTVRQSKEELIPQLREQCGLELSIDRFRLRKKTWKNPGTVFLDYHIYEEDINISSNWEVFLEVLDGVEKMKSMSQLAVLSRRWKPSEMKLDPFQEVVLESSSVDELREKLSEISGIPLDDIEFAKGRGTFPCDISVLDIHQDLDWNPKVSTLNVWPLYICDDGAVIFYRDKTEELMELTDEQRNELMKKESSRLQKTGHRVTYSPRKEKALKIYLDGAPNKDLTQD
Procedure, shortened: as §1

USP48 = biological target: T3, USP48 (UniProt Q86UV5)
T3 sequence (whole entry): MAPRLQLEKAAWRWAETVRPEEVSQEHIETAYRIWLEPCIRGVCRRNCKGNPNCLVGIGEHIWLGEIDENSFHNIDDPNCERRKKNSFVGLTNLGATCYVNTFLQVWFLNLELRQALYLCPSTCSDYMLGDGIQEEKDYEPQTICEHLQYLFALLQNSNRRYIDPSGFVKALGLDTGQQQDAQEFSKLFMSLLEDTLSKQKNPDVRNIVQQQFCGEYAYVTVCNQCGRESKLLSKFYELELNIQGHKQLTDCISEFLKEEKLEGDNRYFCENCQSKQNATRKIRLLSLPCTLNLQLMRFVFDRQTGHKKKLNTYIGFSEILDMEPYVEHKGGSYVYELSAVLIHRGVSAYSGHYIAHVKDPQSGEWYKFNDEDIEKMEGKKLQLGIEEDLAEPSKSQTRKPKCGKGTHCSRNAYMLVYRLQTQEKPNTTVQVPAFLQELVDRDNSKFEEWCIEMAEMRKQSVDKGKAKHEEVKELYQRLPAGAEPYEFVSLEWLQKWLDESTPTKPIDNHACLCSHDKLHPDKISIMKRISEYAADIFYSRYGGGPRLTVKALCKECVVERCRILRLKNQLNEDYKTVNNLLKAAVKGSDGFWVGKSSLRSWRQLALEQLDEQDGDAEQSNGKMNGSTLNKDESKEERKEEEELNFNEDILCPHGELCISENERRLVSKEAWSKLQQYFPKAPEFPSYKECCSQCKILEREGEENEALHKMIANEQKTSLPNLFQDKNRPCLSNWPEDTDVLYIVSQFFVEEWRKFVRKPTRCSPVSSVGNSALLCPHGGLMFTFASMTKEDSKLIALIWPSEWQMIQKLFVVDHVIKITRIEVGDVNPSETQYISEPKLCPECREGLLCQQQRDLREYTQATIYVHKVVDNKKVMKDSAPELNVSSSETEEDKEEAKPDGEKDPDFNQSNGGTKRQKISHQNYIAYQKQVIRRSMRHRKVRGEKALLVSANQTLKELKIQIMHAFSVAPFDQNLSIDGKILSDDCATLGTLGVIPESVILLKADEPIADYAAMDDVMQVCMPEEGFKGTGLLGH
Procedure, shortened: as §1

USP5 = biological target: T4, USP5 (UniProt P45974)
T4 sequence (whole entry): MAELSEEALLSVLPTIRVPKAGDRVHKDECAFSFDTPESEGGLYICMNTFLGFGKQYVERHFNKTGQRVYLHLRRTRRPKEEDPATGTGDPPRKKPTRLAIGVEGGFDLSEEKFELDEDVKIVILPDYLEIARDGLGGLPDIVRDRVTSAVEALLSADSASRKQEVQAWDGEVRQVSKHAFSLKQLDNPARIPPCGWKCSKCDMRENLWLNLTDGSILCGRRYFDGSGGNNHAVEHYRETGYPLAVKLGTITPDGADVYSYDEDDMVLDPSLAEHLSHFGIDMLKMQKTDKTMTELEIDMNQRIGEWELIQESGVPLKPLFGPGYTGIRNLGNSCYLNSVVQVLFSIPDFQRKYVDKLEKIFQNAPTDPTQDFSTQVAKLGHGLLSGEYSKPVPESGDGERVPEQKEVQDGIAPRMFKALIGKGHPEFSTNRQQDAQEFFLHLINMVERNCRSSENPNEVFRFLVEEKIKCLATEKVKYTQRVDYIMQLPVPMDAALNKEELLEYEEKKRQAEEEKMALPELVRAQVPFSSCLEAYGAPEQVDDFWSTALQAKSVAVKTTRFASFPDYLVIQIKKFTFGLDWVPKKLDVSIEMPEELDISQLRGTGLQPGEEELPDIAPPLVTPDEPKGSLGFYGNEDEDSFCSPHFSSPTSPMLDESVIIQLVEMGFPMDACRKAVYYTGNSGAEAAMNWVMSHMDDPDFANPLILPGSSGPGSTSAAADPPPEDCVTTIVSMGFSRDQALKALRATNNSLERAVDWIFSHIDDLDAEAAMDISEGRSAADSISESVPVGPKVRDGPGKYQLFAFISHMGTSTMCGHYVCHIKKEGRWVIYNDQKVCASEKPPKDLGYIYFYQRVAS
Procedure, shortened: as §1

USP54 = USP54 (UniProt Q70EL1)
Sequence of USP54 (Q70EL1 whole entry): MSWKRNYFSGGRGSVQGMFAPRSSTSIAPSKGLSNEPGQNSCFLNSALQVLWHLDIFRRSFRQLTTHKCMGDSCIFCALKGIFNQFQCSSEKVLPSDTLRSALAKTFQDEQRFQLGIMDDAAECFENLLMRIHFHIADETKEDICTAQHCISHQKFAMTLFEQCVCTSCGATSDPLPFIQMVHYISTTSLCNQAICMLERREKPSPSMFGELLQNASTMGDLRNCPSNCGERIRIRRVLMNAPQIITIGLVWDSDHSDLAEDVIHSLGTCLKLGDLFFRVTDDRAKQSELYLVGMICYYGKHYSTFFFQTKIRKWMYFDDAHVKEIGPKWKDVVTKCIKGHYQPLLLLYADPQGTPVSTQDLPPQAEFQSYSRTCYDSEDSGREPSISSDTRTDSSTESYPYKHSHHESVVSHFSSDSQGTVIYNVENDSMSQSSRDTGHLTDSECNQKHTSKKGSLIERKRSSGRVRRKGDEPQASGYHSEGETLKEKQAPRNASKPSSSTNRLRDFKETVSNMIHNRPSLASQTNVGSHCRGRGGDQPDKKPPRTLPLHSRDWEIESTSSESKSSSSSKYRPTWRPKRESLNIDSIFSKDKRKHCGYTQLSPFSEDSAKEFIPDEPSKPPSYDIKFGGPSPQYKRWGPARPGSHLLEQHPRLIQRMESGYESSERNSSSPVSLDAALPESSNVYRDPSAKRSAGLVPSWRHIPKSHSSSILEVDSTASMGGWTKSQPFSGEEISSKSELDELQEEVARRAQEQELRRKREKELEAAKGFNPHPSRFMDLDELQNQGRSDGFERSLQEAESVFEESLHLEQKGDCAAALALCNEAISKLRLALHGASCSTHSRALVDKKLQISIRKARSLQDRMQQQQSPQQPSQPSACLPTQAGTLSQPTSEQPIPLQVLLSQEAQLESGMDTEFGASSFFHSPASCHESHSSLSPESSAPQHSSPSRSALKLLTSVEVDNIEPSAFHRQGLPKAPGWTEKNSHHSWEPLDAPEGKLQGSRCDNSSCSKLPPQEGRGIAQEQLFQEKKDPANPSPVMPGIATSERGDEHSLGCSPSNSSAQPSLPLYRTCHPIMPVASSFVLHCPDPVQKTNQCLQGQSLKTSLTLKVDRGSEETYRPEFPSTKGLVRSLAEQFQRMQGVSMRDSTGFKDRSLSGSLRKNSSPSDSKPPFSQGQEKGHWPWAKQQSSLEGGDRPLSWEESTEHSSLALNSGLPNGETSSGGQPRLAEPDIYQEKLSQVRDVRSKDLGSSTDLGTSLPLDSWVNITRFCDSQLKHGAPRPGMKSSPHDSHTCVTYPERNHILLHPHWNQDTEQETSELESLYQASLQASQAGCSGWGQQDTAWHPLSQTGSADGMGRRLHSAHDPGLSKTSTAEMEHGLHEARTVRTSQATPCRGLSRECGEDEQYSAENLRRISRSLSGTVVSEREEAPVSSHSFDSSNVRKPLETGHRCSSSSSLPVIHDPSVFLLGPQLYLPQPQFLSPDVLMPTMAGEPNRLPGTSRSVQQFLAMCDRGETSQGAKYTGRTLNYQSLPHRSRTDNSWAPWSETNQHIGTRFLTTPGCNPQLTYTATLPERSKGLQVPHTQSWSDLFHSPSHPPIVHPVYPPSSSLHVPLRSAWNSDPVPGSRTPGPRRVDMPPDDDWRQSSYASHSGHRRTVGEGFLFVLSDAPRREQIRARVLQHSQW
Procedure, shortened: as §1

USP7 = USP7 (UniProt Q93009)
Sequence of USP7 (Q93009 whole entry, looked up): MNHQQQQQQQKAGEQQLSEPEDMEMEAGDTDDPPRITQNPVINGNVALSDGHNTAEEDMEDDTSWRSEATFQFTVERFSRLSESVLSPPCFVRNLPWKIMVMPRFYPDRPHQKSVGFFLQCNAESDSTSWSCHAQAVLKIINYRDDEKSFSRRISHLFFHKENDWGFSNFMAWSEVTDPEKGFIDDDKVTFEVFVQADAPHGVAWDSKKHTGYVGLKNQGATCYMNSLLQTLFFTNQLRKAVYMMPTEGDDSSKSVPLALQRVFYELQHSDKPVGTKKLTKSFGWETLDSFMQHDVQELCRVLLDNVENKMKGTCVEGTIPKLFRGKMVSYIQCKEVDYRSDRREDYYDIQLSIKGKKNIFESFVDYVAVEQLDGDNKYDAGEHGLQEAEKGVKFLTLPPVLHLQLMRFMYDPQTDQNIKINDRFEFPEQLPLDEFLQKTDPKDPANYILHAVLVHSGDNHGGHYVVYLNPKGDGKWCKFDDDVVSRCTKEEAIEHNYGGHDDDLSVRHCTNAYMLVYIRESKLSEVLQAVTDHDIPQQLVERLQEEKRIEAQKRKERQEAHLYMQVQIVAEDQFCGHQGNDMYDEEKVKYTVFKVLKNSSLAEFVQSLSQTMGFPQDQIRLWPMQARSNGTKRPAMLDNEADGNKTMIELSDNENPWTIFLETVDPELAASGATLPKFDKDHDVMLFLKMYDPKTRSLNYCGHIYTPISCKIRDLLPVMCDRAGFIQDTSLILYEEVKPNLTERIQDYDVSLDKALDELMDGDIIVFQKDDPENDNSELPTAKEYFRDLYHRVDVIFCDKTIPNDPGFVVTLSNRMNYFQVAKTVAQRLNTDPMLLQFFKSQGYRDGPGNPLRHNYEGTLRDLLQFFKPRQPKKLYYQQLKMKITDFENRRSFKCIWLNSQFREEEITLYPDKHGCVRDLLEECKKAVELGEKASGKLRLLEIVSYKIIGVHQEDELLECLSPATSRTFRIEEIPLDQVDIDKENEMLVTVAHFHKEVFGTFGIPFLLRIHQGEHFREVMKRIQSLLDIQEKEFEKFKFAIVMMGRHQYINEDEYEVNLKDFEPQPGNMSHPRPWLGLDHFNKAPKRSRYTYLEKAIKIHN
Procedure, shortened: as §1

USP8 = biological target: T5, USP8 (UniProt P40818)
T5 sequence (whole entry): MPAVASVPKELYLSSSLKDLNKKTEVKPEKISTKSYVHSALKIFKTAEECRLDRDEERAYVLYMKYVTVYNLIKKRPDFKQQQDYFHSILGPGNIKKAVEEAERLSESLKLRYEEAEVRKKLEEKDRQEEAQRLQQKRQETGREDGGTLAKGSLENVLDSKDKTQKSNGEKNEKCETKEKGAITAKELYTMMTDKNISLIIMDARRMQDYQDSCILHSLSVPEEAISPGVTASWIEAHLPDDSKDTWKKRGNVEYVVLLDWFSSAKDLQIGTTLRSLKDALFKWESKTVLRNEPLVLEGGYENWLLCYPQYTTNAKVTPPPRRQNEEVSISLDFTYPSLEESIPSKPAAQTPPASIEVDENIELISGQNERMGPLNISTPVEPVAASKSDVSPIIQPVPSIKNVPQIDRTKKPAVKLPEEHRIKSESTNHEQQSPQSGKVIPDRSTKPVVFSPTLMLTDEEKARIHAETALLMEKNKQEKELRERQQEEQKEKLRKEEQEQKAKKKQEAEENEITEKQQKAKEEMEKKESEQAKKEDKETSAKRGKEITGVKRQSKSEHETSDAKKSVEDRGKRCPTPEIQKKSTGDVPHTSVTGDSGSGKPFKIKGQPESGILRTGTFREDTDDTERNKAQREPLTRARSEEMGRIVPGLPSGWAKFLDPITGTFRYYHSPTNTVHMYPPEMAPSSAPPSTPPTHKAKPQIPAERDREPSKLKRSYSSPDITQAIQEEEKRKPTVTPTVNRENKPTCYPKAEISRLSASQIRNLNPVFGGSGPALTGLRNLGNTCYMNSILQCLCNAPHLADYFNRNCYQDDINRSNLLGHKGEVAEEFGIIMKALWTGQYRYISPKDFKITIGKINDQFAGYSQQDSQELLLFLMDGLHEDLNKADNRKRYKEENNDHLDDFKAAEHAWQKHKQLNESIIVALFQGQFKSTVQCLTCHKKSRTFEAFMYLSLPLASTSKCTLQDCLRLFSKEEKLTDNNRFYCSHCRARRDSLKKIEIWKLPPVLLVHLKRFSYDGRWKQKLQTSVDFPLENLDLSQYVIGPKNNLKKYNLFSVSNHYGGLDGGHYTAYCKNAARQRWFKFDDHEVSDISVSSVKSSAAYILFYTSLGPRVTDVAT
Procedure, shortened: as §1

USP9X = USP9X (UniProt Q93008)
Procedure, shortened: as §1

UniProt O00487 = biological target: UniProt O00487
Sequence of UniProt O00487 (O00487 whole entry): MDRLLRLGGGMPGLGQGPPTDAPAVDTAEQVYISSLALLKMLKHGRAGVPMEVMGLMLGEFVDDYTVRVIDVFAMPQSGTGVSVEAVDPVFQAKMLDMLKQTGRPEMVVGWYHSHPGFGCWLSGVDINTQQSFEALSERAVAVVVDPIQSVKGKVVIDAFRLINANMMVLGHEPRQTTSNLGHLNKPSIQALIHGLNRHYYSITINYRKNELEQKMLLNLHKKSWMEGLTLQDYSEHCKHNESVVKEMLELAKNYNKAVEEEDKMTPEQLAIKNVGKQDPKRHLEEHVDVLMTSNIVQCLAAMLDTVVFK
Procedure, shortened: as §1

Measured: log2 ratio of Biotin-Ahx-Ub-VS probe labelling

CN(Cc1nc2ccccc2[nH]1)C(=O)CCl.Cl
active: USP48 -1.14 | USP7 -1.36
inactive: USP42 0.698 | USP46 -0.254 | USP47 -0.178 | USP5 0.118 | USP54 -0.517 | USP8 -0.0998 | USP9X -0.057 | UniProt O00487 -0.00224

Cl.O=C(CCl)N1CCC(Cc2nccs2)C1 (stereo not given)
inactive: USP42 0.34 | USP46 0.105 | USP47 -0.538 | USP48 -0.286 | USP5 0.225 | USP54 0.476 | USP7 -0.334 | USP8 -0.208 | USP9X -0.186 | UniProt O00487 -0.1

CS(=O)(=O)N1CCCN(C(=O)CCl)CC1
inactive: USP42 -0.107 | USP46 0.169 | USP47 -0.733 | USP48 -0.507 | USP5 -0.0151 | USP54 0.239 | USP7 -0.301 | USP8 -0.323 | USP9X -0.177 | UniProt O00487 0.0126

Source: the supplement of paper PMC11732987, “Enantioselective OTUD7B fragment discovery through chemoproteomics screening and high-throughput optimisation” (Communications Chemistry, 2025)
